Measurements from PubChem BioAssay (NCATS).
Results filed as inconclusive are left out. Active and inactive are the calls of the source. Calls come from the whole dose curve; as a rule, active = well fitted curve in the direction sought with a large enough effect; inconclusive = small, poorly fitted or top-dose-only effect, or another doubt; inactive = no such curve, though single readings can be large; an effect the other way counts as inactive or inconclusive.

Tests used:
[1] = Viability counterscreen for antagonist of constitutive androstane receptor (CAR) against the NCATS DSHEA and TCM libraries (AID 1794837); conditions: CAR reporter cell line viability counterscreen, qHTS; series mostly up to 40 µM;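 note: compound exposure lasted 24 h before viability reading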
Method in brief: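 Cell viability, CellTiter-Fluor, Ex/Em 405/540 nm, 1 h at 37C. HepG2-CYP2B6-hCAR, 2,500 cells/well; cpds + CITCO 48 uM final (antagonist mode), 24 h, 37C/5% CO2.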

[2] = Viability counterscreen for agonist of constitutive androstane receptor (CAR) against the NCATS DSHEA and TCM libraries (AID 1794838); conditions: HepG2 cell viability counterscreen, CAR agonist assay, co-treated with 0.75 µM CAR antagonist; series mostly up to 40 µM;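 note: HepG2 cells with CYP2B6 reporter and hCAR plus 0.75 µM PK11195 antagonist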
Method in brief: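 Viability by CellTiter-Fluor fluorescence, 405/540 nm, after 1 h at 37C. HepG2-CYP2B6-hCAR cells were exposed 24 h to test substances in presence of 0.75 uM PK11195 (final).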

[3] = target: Nuclear receptor subfamily 1 group I member 3 (Homo sapiens) (UniProt Q14994); assay: Primary qHTS for agonist of constitutive androstane receptor (CAR) against the NCATS DSHEA and TCM libraries (AID 1794839); conditions: CAR agonist reporter cells, qHTS luminescence, CAR antagonist co-added at 0.75 µM; series mostly up to 40 µM;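 note: HepG2 cells expressing human CAR with a CYP2B6 reporter plus PK11195 antagonist; luciferase reporter luminescence read with ONE-Glo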
Sequence of Nuclear receptor subfamily 1 group I member 3 (Homo sapiens) (Q14994 whole entry, looked up): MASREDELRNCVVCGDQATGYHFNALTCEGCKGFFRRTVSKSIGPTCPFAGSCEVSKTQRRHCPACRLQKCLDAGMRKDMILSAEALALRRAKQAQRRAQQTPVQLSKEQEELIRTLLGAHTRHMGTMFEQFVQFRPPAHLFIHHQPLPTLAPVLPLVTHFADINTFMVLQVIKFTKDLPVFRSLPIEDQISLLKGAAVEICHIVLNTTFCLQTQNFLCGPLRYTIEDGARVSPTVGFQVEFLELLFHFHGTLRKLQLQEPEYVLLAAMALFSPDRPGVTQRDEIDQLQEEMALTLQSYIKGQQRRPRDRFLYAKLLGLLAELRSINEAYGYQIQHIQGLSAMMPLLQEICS
Excerpt: National Center for Advancing Translational Sciences (NCATS), Rockville, MD
National Institute of Health (NIH), Bethesda, Maryland
Dietary Supplements and Natural Products have minor oversight of their safety and efficacy. We assembled a collection of Dietary Supplements and Natural Products (DSNP) as well as Traditional Chinese Medicinal (TCM) Plant extracts, which were screened against an in vitro panel of assays, including a liver cytochrome p450 enzyme panel, CAR/PXR signaling pathways, and P-gp transporter assays, to assess their activity. This pipeline facilitated the interrogation of Natural Product-Drug Interaction (NaPDI) through prominent metabolizing pathways. In addition, we compared the activity profiles of the DSNP/TCM substances with those of an approved drug collection. Many of the approved drugs have well-annotated mechanisms of action (MOA) while the MOAs for most of the DSNP and TCM samples remain unknown. […] Overall, we highlight four significant bioactivity profiles (measured by p-values) as examples of this prediction. […]
8; Detector 1; Fluorescence intensity; ViewLux plate reader (excitation 405 nm, emission 540 nm). […]
11; Detector 2; Luminescence intensity; ViewLux. […]
8. Fluorescence intensity (Ex/Em = 405 nm/540 nm) is obtained using the ViewLux plate reader to determine cell viability. […]
10. Luminescence intensity is read using the ViewLux detector. […]

[4] = HepG2 viability counterscreen (readout 2: ATP content) against the NCATS DSHEA and TCM libraries (AID 1794840); conditions: ATP content luminescence; series mostly up to 27.3 µM
Method in brief: (§1)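 1,000 HepG2 cells/well, 4 h attach; compounds ~24 h, 37C/5% CO2. Readout 1: GF-AFC 25 uM final, 30 min, fluorescence 380/510 nm. Readout 2: CellTiter-Glo, 30 min RT, luminescence.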

[5] = target: Cytochrome P450 3A4 (Homo sapiens) (UniProt P08684); assay: qHTS for inhibitors of CYP3A4 against the NCATS DSHEA and TCM libraries (AID 1919971); conditions: recombinant CYP3A4 enzyme activity, luminescence qHTS; series mostly up to 34.1 µM;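 note: inhibition lowers luminescence from luciferin made by CYP3A4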
Sequence of Cytochrome P450 3A4 (Homo sapiens) (P08684 whole entry, looked up): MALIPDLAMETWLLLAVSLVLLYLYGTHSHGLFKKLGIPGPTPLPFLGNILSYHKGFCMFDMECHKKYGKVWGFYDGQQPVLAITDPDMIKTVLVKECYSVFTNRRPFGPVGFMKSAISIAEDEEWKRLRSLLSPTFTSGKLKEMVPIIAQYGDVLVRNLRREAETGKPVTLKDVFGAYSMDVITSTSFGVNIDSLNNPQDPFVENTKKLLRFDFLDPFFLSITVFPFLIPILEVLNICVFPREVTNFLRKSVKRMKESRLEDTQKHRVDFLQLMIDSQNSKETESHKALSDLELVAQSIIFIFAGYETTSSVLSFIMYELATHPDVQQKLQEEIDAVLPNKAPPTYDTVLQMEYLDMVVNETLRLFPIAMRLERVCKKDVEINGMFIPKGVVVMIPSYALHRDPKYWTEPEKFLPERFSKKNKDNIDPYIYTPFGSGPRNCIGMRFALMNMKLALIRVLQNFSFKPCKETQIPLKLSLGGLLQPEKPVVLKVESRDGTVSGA
Method in brief: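 Luminescent P450-Glo format: compounds preincubated 15 min with enzyme and luciferin substrate, reaction run 30-45 min after NADPH regeneration solution. Intraplate controls: ketoconazole for CYP3A4 and CYP2C19, sulfaphenazole for CYP2C9.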

[6] = HepG2 viability counterscreen (readout 1: protease activity) against the NCATS DSHEA and TCM libraries (AID 1794841); conditions: qHTS concentration series; series mostly up to 27.3 µM;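 note: cells exposed to compounds for about 24 h before the protease read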
Method in brief: as §1

[7] = target: Metallo-beta-lactamase type 2 (Klebsiella pneumoniae) (UniProt C7C422); assay: qHTS to identify inhibitors of the New Delhi Metallo-beta-lactamase (NDM): assay validation screen against the NCATS LOPAC Collection (AID 1794843); conditions: NDM-1 enzyme, nitrocefin hydrolysis, absorbance 485 nm; series mostly up to 38.4 µM;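 note: nitrocefin turnover by NDM-1 measured as 485 nm absorbance at plateau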
Sequence of Metallo-beta-lactamase type 2 (Klebsiella pneumoniae) (C7C422 whole entry, looked up): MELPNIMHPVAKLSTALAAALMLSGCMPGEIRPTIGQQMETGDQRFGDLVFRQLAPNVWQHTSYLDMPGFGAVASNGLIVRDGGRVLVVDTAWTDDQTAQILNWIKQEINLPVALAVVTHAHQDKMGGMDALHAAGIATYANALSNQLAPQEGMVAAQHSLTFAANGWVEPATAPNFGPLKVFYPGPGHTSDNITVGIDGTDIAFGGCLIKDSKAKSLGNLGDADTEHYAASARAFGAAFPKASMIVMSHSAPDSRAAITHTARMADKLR
Method in brief: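 Enzyme 2 nM final, 50 mM HEPES pH 7.0, 1 uM ZnSO4, 0.01% Tween20; cpds in DMSO, preincub w/ enzyme; + nitrocefin (50 uM stock); A485 at plateau; no-enzyme column as blank.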

[8] = target: Glutathione peroxidase 1 (Homo sapiens) (UniProt P07203); assay: Primary qHTS Assay for Inhibitors of Recombinant Selenoprotein Glutathione Peroxidase 1 (GPX1) (AID 1845191); conditions: recombinant GPX1, GR-coupled NADPH fluorescence, 15 min; series mostly up to 48.8 µM; note: nearly all actives have a fitted effect of over 65% in size
Sequence of Glutathione peroxidase 1 (Homo sapiens) (P07203 whole entry, looked up): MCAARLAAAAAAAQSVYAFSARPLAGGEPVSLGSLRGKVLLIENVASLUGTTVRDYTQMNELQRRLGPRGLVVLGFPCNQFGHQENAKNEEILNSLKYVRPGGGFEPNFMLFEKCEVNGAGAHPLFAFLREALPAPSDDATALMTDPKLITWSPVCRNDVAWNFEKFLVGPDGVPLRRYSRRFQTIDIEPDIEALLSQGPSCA
Method in brief: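 10 nM GPX1 + cpd, 30 min RT; start w/ 1 mM GSH, 0.5 mM cumene hydroperoxide, 0.5 mM NADPH, 100 nM GR, 0.01% BSA; buffer 50 mM Tris-HCl pH 7.5, 2 mM EDTA, 150 mM NaCl; Fl 340/450, 0 & 15 min.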

[9] = target: Phospholipid hydroperoxide glutathione peroxidase GPX4 (Homo sapiens) (UniProt P36969); assay: Primary qHTS Assay for Inhibitors of Recombinant Selenoprotein Glutathione Peroxidase 4 (GPX4) (AID 1845192); conditions: recombinant GPX4, GR-coupled NADPH fluorescence, 15 min; series mostly up to 50 µM; note: nearly all actives have a fitted effect of over 65% in size
Sequence of Phospholipid hydroperoxide glutathione peroxidase GPX4 (Homo sapiens) (P36969 whole entry, looked up): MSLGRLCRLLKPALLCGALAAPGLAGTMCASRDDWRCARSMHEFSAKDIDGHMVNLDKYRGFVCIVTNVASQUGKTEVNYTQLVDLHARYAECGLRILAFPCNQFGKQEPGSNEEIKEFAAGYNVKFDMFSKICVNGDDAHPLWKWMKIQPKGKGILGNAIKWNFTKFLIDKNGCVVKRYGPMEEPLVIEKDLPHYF
Method in brief: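 NADPH consumption, followed by fluorescence at 340/450 nm between 0 and 15 min, reports GPX4 activity via coupled glutathione reductase (100 nM). Enzyme 200 nM was pre-exposed to compound 30 min; 0.5 mM cumene hydroperoxide and 1 mM GSH served as substrates.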

Measured: Potency

O=C(O)/C=C/c1ccc(O)c(O)c1
inactive: [1] | [2] | [3] | [4] | [5]

C=C1C[C@@]23CC[C@H]4[C@@](C)(CCC[C@@]4(C)C(=O)OC4OC(CO)C(O)C(O)C4O)[C@@H]2CC[C@]1(OC1OC(CO)C(O)C(O)C1OC1OC(CO)C(O)C(O)C1O)C3 (some centres not stated)
not listed: [7] | [8] | [9]
inactive: all other assays above

O=c1[nH]ccc2c(O)cccc12
inactive: [7] | [8] | [9]

CC(C)(C)NCC(O)COc1cccc2[nH]c(=O)[nH]c12 (configuration not stated)
inactive: [7] | [8] | [9]

COC(=O)C1=C(C)NC(C)=C([N+](=O)[O-])C1c1ccccc1C(F)(F)F (configuration not stated)
inactive: [7] | [8] | [9]

O=C(O)/C(=C/c1c(C(=O)O)[nH]c2cc(Cl)cc(Cl)c12)c1ccccc1
inactive: [7] | [8] | [9]

Nc1ccc(CCNc2ncnc3c2ncn3C2OC(CO)C(O)C2O)cc1 (configuration not stated)
inactive: [7] | [8] | [9]

O=C(O)C1=CCNCC1
inactive: [7] | [8] | [9]

NC(N)=NC(N)=Nc1ccccc1
inactive: [7] | [8] | [9]

O=C(O)C1=CCCNC1
inactive: [7] | [8] | [9]

O=S(=O)(c1cccc2c(Cl)cccc12)N1CCCNCC1
inactive: [7] | [8] | [9]

N#Cc1cc2nc(O)c(O)nc2cc1[N+](=O)[O-]
inactive: [7] | [8] | [9]

CC[n+]1c(/C=C/C=C2/N(C)c3ccccc3C2(C)C)sc2ccccc21
inactive: [7] | [8] | [9]

O=C(O)CCC(=O)N1CCCC1C(=O)O (configuration not stated)
inactive: [7] | [8] | [9]
